Screening results: PubChem, National Center for Advancing Translational Sciences (NCATS)
IL-1B inflam inh: blocks inflammasome-driven IL-1 beta release | activity change, % at 57.5 µM | THP-1 LPS/ATP IL-1B secretion, AlphaLISA, 16 h; hits give low values | actives 4.7% (n = 360,000); in the data active = activity change below about -50%; inconclusive = mostly about -30% to -49%; also: % is scaled to controls: 0 for no effect and ±100 for the full control effect
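Secreted IL-1B measured by AlphaLISA bead assay after 16 h compound exposure of THP-1 cells; compounds (final up to 57.5 uM) added 1 h before LPS (250 ng/mL) and ATP (1.25 mM) stimulation; lower signal means less secretion.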
DT40 TDP1 CPT: growth inhibition of DT40 Tdp1-/-;hTDP1 cells with camptothecin (screen for TDP1 inhibitors); chicken DT40 Tdp1-/-;hTDP1 cells + 20 nM CPT, ATP luminescence, 48 h; Potency, µM (series often up to 46.2 µM), for the others: top-dose activity change, negative = growth inhibition, hits mostly inhibitors; actives 12% (n = 420,000); AID 686979; also: potency is read from the fitted curve at half-maximal effect; % is scaled to controls: 0 for no effect and ±100 for the full control effect; nearly all actives have a fitted effect of over 55% in size
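Chicken DT40 Tdp1-/- cells complemented with human TDP1, 400 cells/well, exposed to compounds plus 20 nM camptothecin for at least 48 h at 37 C; viability read as ATP content by CellTiter-Glo luminescence.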
ClpP mod: qHTS Assay for Activators of ClpP; ATP-dependent Clp protease proteolytic subunit (Bacillus subtilis (strain 168)), P80244; purified B. subtilis ClpP, FRET peptide cleavage, 20 min; Potency, µM (highest dose often 57.5 µM), for the others: at the top dose activity change, negative = active; actives 1.9% (n = 340,000); AID 651965, 2013; active = well fitted falling curve with a large enough effect; inconclusive = small, poorly fitted or top-dose-only effect; inactive = no such curve, though single readings can be large or run the other way; also: potency is read from the fitted curve at half-maximal effect; the source files actives as falling curves though it sought activators and does not explain the sign; nearly all actives have a fitted effect of over 65% in size
Target sequence (P80244 whole entry, looked up): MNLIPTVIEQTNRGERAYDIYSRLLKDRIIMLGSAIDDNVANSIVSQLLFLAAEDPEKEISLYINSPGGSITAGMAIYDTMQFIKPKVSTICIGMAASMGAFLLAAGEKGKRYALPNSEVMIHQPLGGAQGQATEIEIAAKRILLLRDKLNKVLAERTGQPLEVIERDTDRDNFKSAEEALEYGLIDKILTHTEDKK
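ClpP 10 microg/mL final, pH 8 Tris/KCl buffer with BSA, glycerol, Tween-20; compound pinned in; FRET-FV substrate; RT 20 min; Ex320/Em430; ΔFRET vs ADEP 5.8 microM, DMSO, no enzyme.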
DRD3 antagonist: D3 dopamine receptor (human) antagonism; AID 652054; max response, negative = inhibition, %; D3R cells, DiscoveRx beta-arrestin luminescence, antagonist mode; hits give low values; P35462; actives 2.5% (n = 360,000); in the data active = max response below about -50%; inconclusive = no clear call, values can overlap the other calls; also: % is scaled to controls: 0 for no effect and ±100 for the full control effect
Target sequence (P35462 whole entry, looked up): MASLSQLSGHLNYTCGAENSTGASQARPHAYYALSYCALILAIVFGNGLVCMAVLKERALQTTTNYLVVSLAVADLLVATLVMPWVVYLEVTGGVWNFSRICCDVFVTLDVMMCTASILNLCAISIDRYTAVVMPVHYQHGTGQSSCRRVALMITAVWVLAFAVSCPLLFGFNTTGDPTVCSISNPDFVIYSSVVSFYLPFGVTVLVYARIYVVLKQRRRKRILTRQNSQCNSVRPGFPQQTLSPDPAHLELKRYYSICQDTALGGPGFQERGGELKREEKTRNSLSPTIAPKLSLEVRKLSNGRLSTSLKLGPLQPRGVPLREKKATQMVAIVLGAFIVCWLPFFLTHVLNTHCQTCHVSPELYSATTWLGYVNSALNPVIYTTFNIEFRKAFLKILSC
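Cells expressing the human receptor were seeded at 1500 cells/well, incubated overnight at 37 degrees C in 5% CO2, then exposed to library compounds with dopamine controls for 90 minutes at 37 degrees C before luminescent detection.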
TDP1 cell noCPT: qHTS for Inhibitors of human tyrosyl-DNA phosphodiesterase 1 (TDP1): qHTS in cells in absence of CPT. DT40 Tdp1-/- hTDP1 cells, no CPT, ATP luminescence, 48 h. AID 686978, 2013. actives 15% (n = 420,000). Potency, µM (highest dose often 46.2 µM), inactives show at the top dose activity change, negative = growth inhibition, hits mostly inhibitors; also: potency is read from the fitted curve at half-maximal effect; % is scaled to controls: 0 for no effect and ±100 for the full control effect; nearly all actives have a fitted effect of over 55% in size
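Chicken DT40 Tdp1-/- cells complemented with human TDP1, screened without camptothecin (DMSO vehicle only), 400 cells/well. Compounds pin-transferred, cells incubated at 37 °C for at least 48 hr. Growth read as ATP-dependent luminescence (CellTiter-Glo, 30 min at RT).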
DRD3 agonist: D3 dopamine receptor (human) agonism; P35462; D3R DiscoveRx beta-arrestin cells, luminescence, 90 min; actives 0.58% (n = 410,000); max activation, %; in the data active = max activation above about 30%; also: 0% is about no effect
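Agonist mode: compounds and dopamine controls were applied to plated cells for 90 min at 37 degrees C after an overnight attachment at 1500 cells/well. Luminescent read-out followed 30 - 60 minutes at room temperature with DiscoveRx detection reagent.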
Starred values were filed as active, the others as inactive; ? = inconclusive; / = not tested or not shown; ! = a repeat was not active; [ ] = remark or other dose. Most compounds without a hit are left out; they make up all but 21% or so of the library. Unless noted, calls follow the shape of the dose curve; as a rule, active = well fitted inhibition curve with a large enough effect; inconclusive = small, poorly fitted or top-dose-only effect; inactive = flat fitted curve, though single readings scatter.

SMILES	IL-1B inflam inh	DT40 TDP1 CPT	ClpP mod	DRD3 antagonist	TDP1 cell noCPT	DRD3 agonist
O=C(NC(NCc1ccccc1)C(Cl)(Cl)Cl)c1cccnc1 (stereo not drawn)	14.5	-13.5%	-0.4%	-1.6	-18.4%	-3.3
CCCCC(=O)Nc1ccc(C(=O)NNC(=O)CCc2ccccc2)cc1	12.4	-0.8%	-16.5%	9.6	1.7%	-4.4
O=C(NC1CCc2ccccc21)c1cc(COc2c(F)cccc2F)on1 (stereo not drawn)	9.6	-21.1%	2.6%	0.1	0.0%	2.9
Cc1ccc(C(=O)COc2nc(C)nc3ccccc23)cc1	25.5	-0.1%	/	14.8	-1.1%	6.3
COCCNC(=S)N1CCN(c2nc(-c3ccccc3)cs2)CC1	-10.8	?	-0.1%	27.3	18.4µM*	0.5
O=C(Cc1c(F)cccc1Cl)Nc1ccccc1C(=O)N1CCCCC1	5.9	-6.6%	1.2%	-14.1	-20.1%	0.8
Cc1ccc(-c2[nH]c(-c3ccc(C(=O)O)cc3)nc2-c2ccccc2)cc1	47.8	-11.1%	-3.1%	?	-17.8%	-2.2
Cc1nc2nc(SCC(=O)N3CCOCC3)nn2c(C)c1Cc1c(F)cccc1Cl	46.1	-20.8%	-13.3%	0.3	?	0.7
O=c1c2c(nc3cc(-c4ccc(Br)cc4)[nH]n13)CCCC2	-60.7*	?	/	-15.3	?	-14.2
COc1ccc(NS(=O)(=O)c2cc(NC(=O)c3ccc(=O)[nH]n3)ccc2C)cc1	46.6	18.4µM*	0.2%	-17.6	18.4µM*	-2.6
CCC(=O)NC(NC(=S)Nc1cccc2cccnc12)C(Cl)(Cl)Cl (stereo not drawn)	5.2	18.4µM*	10.3%	-8.8	14.6µM*	-13.9
CN(C)c1cccc(C(=O)Nc2nnc(Cc3ccccc3)s2)c1	15.8	?	/	-7.1	?	-0.9
CC(C)CN1C(=O)c2ccc(NC(=O)c3ccccc3F)cc2C1=O	-3.0	-18.3%	31.6µM*	2.9	-4.7%	12.6
COc1ccc(C(NC(=O)CC(C)C)c2c(O)ccc3ccccc23)cc1 (stereo not drawn)	-15.2	?	3.4%	-13.5	?	0.0
CC(C)(C)c1ccc(C(O)c2ncc(-c3cccc(F)c3)[nH]2)cc1 (stereo not drawn)	-28.3	14.6µM*	-3.4%	-18.2	?	-6.8
O=C(Nc1nnc(-c2ccccc2)o1)C1CCCN1S(=O)(=O)c1cccs1 (stereo not drawn)	-59.3*	-29.4%	/	11.8	?	-14.1
CC(=O)N1c2ccc(S(=O)(=O)N3CCC(C(=O)Nc4cccc(C(F)(F)F)c4)CC3)cc2CC1C (stereo not drawn)	-4.9	16.4µM*	-3.1%	-3.1	?	-5.9
COCCNc1nc(NCC2CCCCC2)c2sc(-c3ccccc3)cc2n1	-103.5*	14.6µM*	25.1µM*	0.9	8.2µM*	3.7
O=C(NC1(C(F)(F)F)NC(=O)N(CC2CCCCC2)C1=O)c1ccco1 (stereo not drawn)	28.0	-10.6%	-0.8%	-51.1*	-4.9%	-2.7
O=C(CCN1CCN(S(=O)(=O)c2ccc(Cl)cc2)CC1)Nc1ccc(F)cc1	12.0	-24.7%	1.5%	-19.1	-21.2%	0.0
Cc1ccc(S(=O)(=O)NCc2ccccc2)cc1C(=O)NCc1ccncc1	19.7	4.8%	2.6%	6.0	-6.5%	1.5
CCOC(=O)CNC(=O)c1ccc2[nH]c3ccccc3c2c1	-62.8*	?	4.3%	-2.3	?	-1.5
COc1ccc(N(CC(=O)N2CCc3ccccc3C2)S(=O)(=O)c2ccc(C)cc2)cc1Cl	/	?	-2.4%	/	16.4µM*	-2.7
O=S(=O)(c1ccccc1)c1nc(-c2ccccc2)oc1N1CCOCC1	25.8	?	-5.2%	-17.1	-3.6%	4.0
Cc1ccc(C)c(N2CCN(c3cnn(-c4nc5ccccc5s4)c(=O)c3Cl)CC2)c1	-5.1	9.2µM*	2.8%	-6.6	9.2µM*	1.6
SMILES	IL-1B inflam inh	DT40 TDP1 CPT	ClpP mod	DRD3 antagonist	TDP1 cell noCPT	DRD3 agonist
CCc1ccc(C(=O)CC2(O)C(=O)N(Cc3ccc(C)cc3)c3ccccc32)cc1 (stereo not drawn)	/	4.61µM*	-8.1%	/	2.59µM*	-10.3
O=C(Nc1nnc(-c2ccc3c(c2)CCCC3)o1)c1c(F)cccc1F	3.2	10.4%	/	-5.6	-19.0%	-0.2
CCOC(=O)NCc1ccc2[nH]c(C)cc2c1	-17.3	6.5%	-11.8%	-9.3	-44.2%	1.6
Nc1ccn([C@@H]2O[C@H](CNC(=O)[C@@H](Cc3cccnc3)NC=O)[C@@H](O)[C@H]2O)c(=O)n1	14.7	2.7%	-1.1%	-15.5	-2.9%	2.2
Cc1c(C(=O)N/N=C/c2ccc(-c3ccccc3[N+](=O)[O-])o2)sc(N)c1C#N	52.2	16.4µM*	9.1%	-9.4	13µM*	-4.0
CCCCC#Cc1nc(NC)c2ncn([C@@H]3O[C@@H](CO)[C@H](O)[C@H]3O)c2n1	/	-10.3%	/	/	1.2%	/
CCOC(=O)N1CCN(CC(O)COc2ccc(-c3ccccc3)cc2)CC1 (stereo not drawn)	-0.3	?	0.2%	9.1	?	12.6
Cc1ccc(N(C(=O)CCl)C(C(=O)NC2CCCCC2)c2cccnc2)cc1C (stereo not drawn)	-100.3*	1.84µM*	-1.2%	?	1.64µM*	-12.9
O=c1cc(-c2ccc(O)c(O)c2)oc2c1ccc1ccccc12	-0.3	16.4µM*	0.4%	-7.9	25.9µM*	11.5
CN(C)C1=NCCN1CCC1CCCCC1	-2.5	11.6µM*	1.4%	-19.8	?	-14.6
CCCCOC(=O)c1ccc(NC(C)=O)cc1	14.9	3.6%	0.9%	0.0	-9.7%	-2.8
COc1ccccc1NS(=O)(=O)c1ccc2[nH]c(=S)oc2c1	-2.8	-1.7%	-1.7%	4.7	-9.9%	0.7
COc1ccccc1NC(NC(=O)c1cccnc1)C(Cl)(Cl)Cl (stereo not drawn)	13.1	?	-0.5%	8.6	2.3%	5.0
COC(=O)c1sc(NC(=O)c2ccc3c(c2)OCO3)c(C#N)c1C	16.9	25.2%	/	7.5	-5.0%	3.7
